KB-3-1 cytotox – kills parental KB-3-1 adenocarcinoma cells. KB-3-1 viability, CellTiter-Glo ATP luminescence, 72 h. Potency, µM (titrated, usually from 46.1 µM), hits mostly cytotoxic. 1.4% of 400,000 active. AID 1347075; also: nearly all actives have a fitted effect of over 60% in size
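Screening of KB-3-1 cells (DMEM, 10% FBS, phenol-red free) ran from lowest to highest compound concentration; after 72 h at 37 °C viability was read luminescently and curves fitted.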
SW480 rerep – induces DNA re-replication in SW480 colon adenocarcinoma cells; AID 624297; SW480 DNA re-replication, Hoechst DNA content imaging, 48 h; 1.8% of 340,000 active; Potency, µM (highest dose often 46.1 µM), usual class: activators; also: nearly all actives have a fitted effect of over 55% in size
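DNA re-replication was detected as more nuclei of elevated Hoechst intensity after 48 hr exposure to compound (23 nL pinned per well of 250 cells).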
KB-V1 cytotox – KB-V1 MDR subline cytotoxicity | Potency, µM (top dose mostly 46.1 µM), actives largely listed as cytotoxic | 3.4% of 400,000 active | KB-V1 MDR cells viability, CellTiter-Glo, 72 h | AID 1347076; also: nearly all actives have a fitted effect of over 60% in size
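KB-V1, DMEM (no phenol red) + 10% FBS; cpd pin-transferred, titration series; 72 h, 37 degrees C; CellTiter-Glo, luminescence. Data normalized, curve-fit.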
MCF10A rereplic – induces DNA re-replication in MCF 10a normal breast cells; AID 624296; Potency, µM (highest dose often 46.1 µM), actives largely listed as activators; 2.9% of 350,000 active; MCF 10A DNA re-replication, Hoechst nuclear intensity, 48 h; also: nearly all actives have a fitted effect of over 50% in size
ELG1 repair inh – inhibitors of ELG1-dependent DNA repair in HEK293T cells; 2.3% of 330,000 active; AID 504467; Potency, µM (top dose mostly 46.1 µM), usual class: inhibitors; HEK293T ELG1-luciferase reporter, luminescence, 16 h; DNA damage induced by 5-fluorouridine; also: nearly all actives have a fitted effect of over 55% in size
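HEK293T cells expressing luciferase-tagged ELG1 (2,000/well) received 5-Fluorouridine plus compound or DMSO for 16 hr at 37 °C. Luciferase was read by ONE-Glo luminescence after 30 min at room temperature.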
Large screens that a line does not name were inactive. Shown are actives, neighbours in structure and some others; about 8.1% of the full set was active somewhere. Calls follow the shape of the dose curve; as a rule, active = well fitted curve in the direction sought with a large enough effect; inconclusive = small, poorly fitted or top-dose-only effect, or another doubt; inactive = no such curve, though single readings can be large; an effect the other way counts as inactive or inconclusive.

CN(C)CCCN1C(=O)c2cccc3c([N+](=O)[O-])ccc(c23)C1=O	KB-3-1 cytotox 23µM, SW480 rerep 5.8µM, KB-V1 cytotox inconclusive, MCF10A rereplic 5.8µM, ELG1 repair inh 13µM
O=C1c2cccc3c([N+](=O)[O-])ccc(c23)C(=O)N1c1ccc(Cl)cn1	SW480 rerep 4.1µM, MCF10A rereplic inconclusive, ELG1 repair inh inconclusive
CCOC(=O)c1nnn(-c2nonc2N)c1CN1CCc2ccccc2C1	KB-V1 cytotox inconclusive
Nc1nc2c(ncn2[C@@H]2O[C@H](CNS(=O)(=O)C3CC3)[C@@H](O)[C@H]2O)c(=O)[nH]1	none (no result: SW480 rerep, MCF10A rereplic, ELG1 repair inh)
COc1cccc(Cn2c(-c3nonc3N)nc3ccccc32)c1	KB-3-1 cytotox 2.91µM, SW480 rerep 4.61µM, KB-V1 cytotox 11.6µM, MCF10A rereplic 2.59µM
COc1ccc(C(=O)Nc2nnc(Cc3ccccc3)s2)c(OC)c1	MCF10A rereplic inconclusive
CCCC(=O)N1N=C(c2ccccc2)CC1c1cn(C)c2ccccc12 (configuration not stated)	SW480 rerep inconclusive, KB-V1 cytotox inconclusive, MCF10A rereplic 23µM, ELG1 repair inh inconclusive
COC(=O)c1cccc(Cn2c(Cl)c(/C=N/Nc3ccccc3C)sc2=O)c1	SW480 rerep 10µM, KB-V1 cytotox inconclusive, MCF10A rereplic 26µM
CN(C)c1ccc2c3c(ccc(N(C)C)c13)COC2	none
Cc1ccc2nc(N3CCN(C)CC3)c(C=O)c(=O)n2c1	none
C[C@H](CO)N1C[C@H](C)[C@@H](CN(C)C)Oc2c(NS(=O)(=O)c3cn(C)cn3)cccc2C1=O	SW480 rerep 0.92µM
Cc1ccc(S(=O)(=O)Nc2cc(Cl)c3oc4c(c3c2)C(=O)CC(C)(C)C4)cc1	KB-V1 cytotox inconclusive (no result: SW480 rerep, MCF10A rereplic, ELG1 repair inh)
CCS(=O)(=O)Nc1ccc(C2=NN(C(=O)c3ccco3)C(c3cccs3)C2)cc1 (configuration not stated)	KB-3-1 cytotox inconclusive, KB-V1 cytotox inconclusive, MCF10A rereplic inconclusive
O=C(Nc1nnc(COc2ccc(Cl)cc2)s1)c1ccc([N+](=O)[O-])cc1	KB-V1 cytotox inconclusive
O=c1cc(-c2ccccc2)[nH]n1-c1ccc([N+](=O)[O-])cc1	KB-3-1 cytotox inconclusive, KB-V1 cytotox inconclusive, MCF10A rereplic 14.6µM, ELG1 repair inh inconclusive
N=c1ccn(CC(=O)c2ccc(-c3ccccc3)cc2)cc1	KB-3-1 cytotox 5.17µM, ELG1 repair inh inconclusive
C/C(=N\Nc1nc(Cl)c(Cl)cc1Cl)c1ccc(S(=O)(=O)NCc2ccco2)cc1	KB-3-1 cytotox inconclusive, SW480 rerep inconclusive, KB-V1 cytotox 12µM, MCF10A rereplic inconclusive, ELG1 repair inh inconclusive
O=C(OCC1CCCO1)c1ccc2c(c1)N(Cc1cccc(Cl)c1)C(=O)c1ccccc1S2(=O)=O (configuration not stated)	none (no result: SW480 rerep, MCF10A rereplic, ELG1 repair inh)
O=C(Nc1nccs1)c1ccc(Br)s1	ELG1 repair inh inconclusive
Cc1cc(N(C)C)c(C)cc1/C=C/c1ccnc2ccccc12	KB-3-1 cytotox 2.9µM, KB-V1 cytotox 6.5µM (no result: SW480 rerep, MCF10A rereplic, ELG1 repair inh)
CC(=O)Cc1nsc(NC(=O)c2ccc(-c3ccccc3Cl)o2)n1	KB-3-1 cytotox inconclusive, SW480 rerep inconclusive, KB-V1 cytotox inconclusive, MCF10A rereplic 12µM
O=C(NC(=S)NCc1ccccc1)c1ccccc1F	ELG1 repair inh inconclusive
OCCC1CN(Cc2ccon2)CCN1Cc1ccccc1 (configuration not stated)	SW480 rerep inconclusive
Clc1ccccc1Cn1c(/C=C/c2ccco2)nc2ccccc21	KB-3-1 cytotox inconclusive, KB-V1 cytotox 13µM, MCF10A rereplic 18.4µM (no result: SW480 rerep)
CC(C)C1CC(CCNCc2ccc(N(C)C)cc2)(c2ccccc2)CCO1 (configuration not stated)	KB-3-1 cytotox 20.6µM, KB-V1 cytotox inconclusive, MCF10A rereplic inconclusive
Cc1cccc(NC(=O)c2cc3n(n2)C(C(F)(F)F)CC(c2ccc4c(c2)OCO4)N3)c1 (configuration not stated)	KB-V1 cytotox 11.6µM, ELG1 repair inh inconclusive
C=CCN(CC=C)c1cnn(-c2nc3ccccc3[nH]2)c(=O)c1Cl	KB-V1 cytotox 4.1µM, ELG1 repair inh inconclusive
Cc1ccc(C)c(Cn2c(C(C)NC(=O)c3ccc(F)cc3)nc3ccccc32)c1 (configuration not stated)	none (no result: SW480 rerep, MCF10A rereplic, ELG1 repair inh)
COc1ccc(OC)c(-c2nc3c(C)n[nH]c(=O)c3[nH]2)c1	KB-V1 cytotox 18µM, ELG1 repair inh 6.5µM
Cc1ccc(NC(=O)CSc2nnc3scc(-c4ccccc4)n23)cc1	none (no result: SW480 rerep, MCF10A rereplic, ELG1 repair inh)
O=C(C1CC1)N1CCN(c2nc3ccccc3s2)CC1	KB-V1 cytotox inconclusive, ELG1 repair inh inconclusive
CCc1nnc(NC(=O)c2ccc(Cl)c(S(=O)(=O)N3CCc4ccccc43)c2)s1	KB-3-1 cytotox 20.6µM, KB-V1 cytotox 13µM, ELG1 repair inh 23.1µM
O=C(C1CCCN1S(=O)(=O)c1cccc2cccnc12)N1CCn2c1nc1ccccc12 (configuration not stated)	none
CCCCn1c(N)c(N(CCOC)C(=O)CCCc2nc3ccccc3c(=O)[nH]2)c(=O)[nH]c1=O	KB-3-1 cytotox inconclusive, SW480 rerep 23µM
Cc1cc(CNC(=O)Cc2ccccc2)c2ccccc2n1	KB-V1 cytotox inconclusive, ELG1 repair inh inconclusive
CCOC(=O)Cc1csc(NC(=O)C(CC(C)C)NC(=O)C2CCCCC2)n1 (configuration not stated)	KB-3-1 cytotox inconclusive, SW480 rerep inconclusive
COc1cc(SC)ccc1C(=O)NCc1ccccc1	KB-V1 cytotox 21µM
CN1CCN(c2nc(-c3cccc([N+](=O)[O-])c3)nc3ccccc23)CC1	SW480 rerep 23µM, MCF10A rereplic 23µM, ELG1 repair inh inconclusive
C=CCN=C1SCC(=O)N1S(=O)(=O)c1ccc(C)cc1	none
CCc1nc2cccnc2n1-c1ccc(CC(=O)NC(C)CC)cc1 (configuration not stated)	none
Cc1ccc(NC(=O)CSCC(=O)Nc2cccc3ncccc23)cc1	MCF10A rereplic inconclusive
Cc1cccc(/N=C/c2nc(-c3ccccc3Br)oc2O)n1	SW480 rerep 4.11µM
CCOC1=C2CN(S(=O)(=O)c3ccc(C)cc3)C(c3ccc(C)cc3)CC2N(S(=O)(=O)c2ccc(C)cc2)C(c2ccccc2)C1 (configuration not stated)	KB-3-1 cytotox 3.3µM, KB-V1 cytotox inconclusive (no result: SW480 rerep, MCF10A rereplic, ELG1 repair inh)
COc1cc(/C=C/C(O)=C/C(=O)/C=C/c2ccc(O)cc2)ccc1O	KB-3-1 cytotox inconclusive, SW480 rerep inconclusive, MCF10A rereplic 18µM, ELG1 repair inh inconclusive
CCN(CC(=O)Nc1ccc2c(c1)OCCO2)C(=O)CC(NC(C)=O)c1ccccc1 (configuration not stated)	none
CC(C)C[C@H]1CN(CCCC[C@@H]2CNC(=O)C(=O)N2CC2CCCCC2)C(=O)C(=O)N1CC1CCCCC1	KB-V1 cytotox inconclusive (no result: SW480 rerep, MCF10A rereplic, ELG1 repair inh)
CCCCN(S(=O)(=O)c1ccccc1)S(=O)(=O)c1ccccc1	KB-V1 cytotox inconclusive, MCF10A rereplic inconclusive
COc1cccc(OC)c1C(=O)Nc1ccc(C)cc1C(=O)c1ccccc1	KB-V1 cytotox inconclusive, ELG1 repair inh 16µM
